VP16 counter: inhibits Gal4-VP16 luciferase reporter, ROR gamma counter-screen; Drosophila S2 Gal4-VP16 UAS-luciferase, luminescence, 20 h; Potency, µM (doses to about 53.6 µM), for inactives: at the highest dose activity, negative = inhibition, most hits filed as inhibitors; hit rate 3.5% among 310,000; AID 2546;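 also: Gal4-VP16 expression switched on by copper sulfate through the metallothionein promoter; potency is read from the fitted curve at half-maximal effect; nearly all actives have a fitted effect of over 50% in size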
DT40 TDP1 no CPT: qHTS for Inhibitors of human tyrosyl-DNA phosphodiesterase 1 (TDP1): qHTS in cells in absence of CPT; DT40 Tdp1-/- hTDP1 cells, no CPT, ATP luminescence, 48 h; Potency, µM (top dose mostly 46.2 µM), for inactives: top-dose activity change, negative = growth inhibition, most hits filed as inhibitors; hit rate 15% among 420,000; AID 686978, 2013; also: potency is read from the fitted curve at half-maximal effect; nearly all actives have a fitted effect of over 55% in size
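A cellular qHTS used chicken DT40 cells lacking endogenous Tdp1 but carrying stably transfected human TDP1. Compounds were applied without camptothecin, and cell growth kinetics were judged by ATP-dependent luminescence after ≥48 hr.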
LDHA block: LDHA (human) enzyme inhibition. purified LDHA, NADH/diaphorase-resazurin fluorescence; stronger effect = lower value. activity change, % (values are at about 110 or 230 µM). hit rate 0.15% among 480,000; in the data active = activity change below about -30%; inconclusive = mostly about -25% to -30%;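 also: plate controls were DMSO wells for no effect and wells without enzyme for full effect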
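Human LDH5 at 2 nM final in Tris HCl pH 7.4 with 0.06 mM NADH and 0.2 mM pyruvate, reacted 5 minutes at room temperature. Remaining NADH coupled via diaphorase/resazurin; resorufin fluorescence read at 0 and 20 minutes, normalized to enzyme-free and DMSO wells.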
DT40 TDP1 CPT: DT40-hTDP1 cell growth loss with CPT; chicken DT40 Tdp1-/-;hTDP1 cells + 20 nM CPT, ATP luminescence, 48 h; Potency, µM (doses to about 46.2 µM), without a hit: at the top dose activity change, negative = growth inhibition, most hits filed as inhibitors; hit rate 12% among 420,000; AID 686979; also: potency is read from the fitted curve at half-maximal effect; nearly all actives have a fitted effect of over 55% in size
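Cell growth measured by CellTiter-Glo luminescence after a minimum 48 h, 37 C compound exposure with 20 nM CPT in Tdp1-knockout DT40 cells stably expressing hTDP1, seeded 400/well; qHTS titration format.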
RORg inh: inhibitors of mouse ROR gamma transcriptional activity; Drosophila S2 Gal4-RORgamma UAS-luciferase reporter, 20 h; hit rate 5.4% among 310,000; Potency, µM (doses to about 53.6 µM), without a hit: at the top dose activity change, negative = inhibition, actives largely listed as inhibitors; also: potency is read from the fitted curve at half-maximal effect; nearly all actives have a fitted effect of over 60% in size
Target sequence (P51450 whole entry, looked up, the tested form may be a part): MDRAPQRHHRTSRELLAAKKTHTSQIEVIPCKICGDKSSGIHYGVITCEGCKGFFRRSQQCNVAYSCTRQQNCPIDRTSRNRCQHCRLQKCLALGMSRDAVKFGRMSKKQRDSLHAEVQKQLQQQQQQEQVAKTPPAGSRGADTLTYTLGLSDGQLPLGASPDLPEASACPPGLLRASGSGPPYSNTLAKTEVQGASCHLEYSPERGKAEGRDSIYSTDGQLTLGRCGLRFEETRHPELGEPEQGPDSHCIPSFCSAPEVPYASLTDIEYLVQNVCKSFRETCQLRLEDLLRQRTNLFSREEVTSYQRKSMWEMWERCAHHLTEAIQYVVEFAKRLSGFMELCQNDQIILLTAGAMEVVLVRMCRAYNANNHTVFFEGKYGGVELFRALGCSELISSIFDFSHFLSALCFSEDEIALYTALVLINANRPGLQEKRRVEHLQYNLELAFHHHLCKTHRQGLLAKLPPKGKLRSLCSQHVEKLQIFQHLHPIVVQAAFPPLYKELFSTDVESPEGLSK
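Drosophila S2 cells stably expressing Gal4-DBD/mouse RORγ fusion under metallothionein promoter plus UAS-luciferase; compound 1 h, then 700 uM CuSO4 induction for 20 h at ambient temperature; inhibition read as reduced luminescence.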
IL-1B inflam inh: inhibitors of inflammasome signaling (IL-1 beta secretion); activity change, % at 57.5 µM; THP-1 LPS/ATP IL-1B secretion, AlphaLISA, 16 h; stronger effect = lower value; hit rate 4.7% among 360,000; in the data active = activity change below about -50%; inconclusive = mostly about -30% to -49%
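Secreted IL-1B measured by AlphaLISA bead assay after 16 h compound exposure of THP-1 cells; compounds (final up to 57.5 uM) added 1 h before LPS (250 ng/mL) and ATP (1.25 mM) stimulation; lower signal means less secretion.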
Numbers without * were called inactive; i = inactive; ? = inconclusive; nt = not tested or not shown; [ ] = remark or other dose. Compounds with a hit are over-represented: about 18% of the library has one in this group of screens. Unless noted, calls follow the shape of the dose curve; as a rule, active = well fitted curve in the direction sought with a large enough effect; inconclusive = small, poorly fitted or top-dose-only effect, or another doubt; inactive = no such curve, though single readings can be large; an effect the other way counts as inactive or inconclusive. Unless noted, % is scaled to controls: 0 for no effect and ±100 for the full control effect.

SMILES | VP16 counter | DT40 TDP1 no CPT | LDHA block | DT40 TDP1 CPT | RORg inh | IL-1B inflam inh
O=C(CC1Sc2ncnn2C1=O)Nc1ccc(Br)cc1 (configuration not stated) | 25µM* | 4.6µM* | -17 | 2.1µM* | ? | -11
CC1CCN(C(=O)CSc2nnc(Cc3cccn3C)n2CCc2ccccc2)CC1 | 1% | ? | -2 | 16µM* | 23% | ?
Nc1ccc2nc(SCC(=O)Nc3ccc(N4CCOCC4)c(Cl)c3)sc2c1 | ? | 23µM* | 2 | ? | ? | -28
NC(=S)NNC(=O)Nc1ccccc1 | nt | nt | 8 | nt | nt | nt
Cc1nc2ccccc2n1CC(=O)NCc1ccccc1 | 6.3µM* | 12µM* | -2 | 9.2µM* | -30% | 2
Cc1cccc(-c2nc(CS(=O)CC(=O)N3CCc4ccccc43)c(C)o2)c1 (configuration not stated) | nt | nt | 12 | nt | nt | nt
Cc1cccc(NC(=O)C2CCN(c3ncnc4c3nc3n4CCCCC3)CC2)n1 | -18% | -29% | -4 | ? | ? | 52
O=C(Nc1cccc2c1CCCC2)c1cc(Br)cnc1Cl | nt | nt | 10 | nt | nt | nt
CN(C)c1ccc(-c2nnc(-c3ccccc3F)o2)cc1 | ? | ? | -8 | -17% | 11µM* | -16
Cc1ccc(-n2c(C)cc(/C=N/NC(=O)c3ccc(CN4CCOCC4)cc3)c2C)cc1 | ? | ? | -4 | ? | 7.9µM* | -4
NC(=NC(=O)c1ccc(Cl)cc1)N1N=CCC1c1ccccc1 (configuration not stated) | 1% | ? | -7 | 2% | -3% | -27
CN1C2CCC1/C(=C\c1ccc(F)cc1)C(=O)/C2=C/c1ccc(F)cc1 | 11% | 16µM* | -5 | 21µM* | -25% | -87*
CCc1nc2nc(C)cc(Nc3cc(C)ccc3C)n2n1 | nt | 18µM* | 1 | ? | nt | nt
O=C(Cn1cnc2c(OCc3ccccc3)ncnc21)NCc1ccccc1 | nt | 16µM* | -6 | ? | nt | 61
CCCCN1C(Nc2ccccc2)=NC[C@@H]1C | nt | -3% | 0 | -16% | nt | 11
CCNC(=S)N/N=C1\C(=O)c2cccc3cccc1c23 | 4.5µM* | -15% | -3 | 11% | 3.2µM* | 14
CN(C)CCCNCCc1ccccc1 | nt | nt | 9 | nt | nt | nt
COc1ccc(-c2cc(C(=O)N3CCN(c4ccccc4)CC3)no2)cc1OC | 0% | ? | -4 | -29% | 26% | 13
CS(=O)(=O)N(Cc1ccccc1)c1ccc(C(=O)Nc2cccc(Cl)c2)cc1 | nt | 15µM* | -9 | ? | nt | nt
Cc1ccc(NS(=O)(=O)c2ccc3[nH]c4c(c3c2)CCCCCC4)cc1 | nt | ? | 0 | 26µM* | nt | nt
COc1ccccc1C1CC(=O)Oc2cc3c(cc21)OCO3 (configuration not stated) | 1% | nt | nt | nt | 11% | nt
O=C(NCc1cccnc1)c1ccccc1NS(=O)(=O)c1ccc2[nH]c(=O)[nH]c2c1 | nt | nt | 0 | nt | nt | nt
Cc1cc(C)c(NC(=O)C(C)Sc2nc3ccc(N4C(=O)c5ccccc5C4=O)cc3s2)c(C)c1 (configuration not stated) | 3%[0.365 µM] | 35µM* | -4 | ? | 33% | 1
COc1ccc(S(=O)(=O)N2CCN(CCOc3ccc(Br)cc3)CC2)cc1OC | nt | 15µM* | -8 | ? | nt | -21
COc1ccc(NC(=O)c2c(C)oc3ccc(O)c(CN4CCCC(C)C4)c23)cc1 (configuration not stated) | nt | ? | 7 | 26µM* | nt | nt
COCCNC(=O)C1(C)Cc2c(-c3ccc(N(C)C)cc3)ccnc2O1 (configuration not stated) | nt | 4.6µM* | -4 | 5.2µM* | nt | 9
